Test results: PubChem BioAssay (NCI)
About 79,000 compounds went through this panel and 15% of them were active in at least one assay; those are over-represented in the sample as a whole. A number with no mark means an inactive call. Activity calls are given as the source filed them. Cut-off read from the data, not from the text of the source: active = growth inhibition above about 70%; inactive = the rest.

Assay: NCI Yeast Anticancer Drug Screen. Data for the wt1 strain (AID 149);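 note: 0% = growth of vehicle-treated wt1 cultures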
Conditions: S. cerevisiae wt1 strain (SPY 50644) growth inhibition, active compounds read high
Method: Growth inhibition of yeast strains with defined genetic alterations is measured as a screen for potential anti-cancer activity. Selected strains with alterations in DNA damage repair or cell cycle control were exposed to compounds and growth inhibition was measured relative to vehicle treated controls. The strain used in this assay is wt1

Row | SMILES | growth inhibition (at 1.2 µM) | growth inhibition (at 3.7 µM) | growth inhibition (at 11.0 µM) | growth inhibition (at 33.0 µM) | growth inhibition (at 100.0 µM)
1 | CCCCOc1ccc(Nc2c3ccccc3nc3ccccc23)cc1 | -12% | -24% | 69% | 98% (active) | 83% (active)
2 | COc1ccc2cc(CN3CCC(C4CCN(Cc5ccc6cc(OC)ccc6c5)CC4)CC3)ccc2c1 | -1% | -16% | 5% | 8% | 98% (active)
3 | O=C(CSS(=O)(=O)O)c1ccccc1 | 0% | 5% | 2% | 5% | 12%
4 | Cc1cccc(N2CCN(C(=O)/C(=C/c3ccccc3)NC(=O)c3ccccc3)CC2)c1 | -3% | -1% | -2% | 24% | 31%
5 | CCOC(=O)/C(O)=C(/C=N/C(=S)Nc1c(CC)cccc1CC)C(=O)OCC | -31% | -7% | 2% | 21% | 33%
6 | O=S(=O)(O)c1ccc2c(N=Nc3c(O)ccc4ccccc34)cccc2c1 | 0% | 1% | 21% | 50% | 71% (active)
7 | CCCCCC/C(C)=N/Nc1ccc([N+](=O)[O-])cc1[N+](=O)[O-] | 8% | 1% | 4% | -7% | -13%
8 | CCCCCCC(CCl)c1sc(-c2csc(CCNC(=O)OC(C)(C)C)n2)nc1C(=O)OC (stereo not given) | -1% | -4% | -5% | -5% | 30%
